According to PubChem BioAssay (NCI):
Compounds without any hit were thinned out: in the full panel of roughly 83,000, 20% have a hit.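 Single-dose data. Exposure time 48 hours. Values below 10 considered active.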 Activity calls are given as the source filed them.

What follows are compounds tested on HL-60(TB) leukemia (assay: NCI-60 one-dose screen, 48 h (100 = growth as untreated, 0 = no growth, -100 = all killed)). Conditions: 10 µM unless noted.

Row | Compound | growth
1 | CCNC(=O)N1CCc2cc(OC)c(OCCc3ccc(OC)nc3)cc2C1c1ccc(OC)cc1C (stereo not given) | 11.5% (inactive)
2 | CCCCCCNC(=O)Oc1ccc(/C(=C(/C)c2ccc(OC)cc2)c2ccc(OCCN3CCCCCC3)cc2)cc1 | -0.81% (active)
3 | O=C1Nc2cc(Cl)ccc2/C1=C\c1ccc(OCc2ccc([N+](=O)[O-])cc2)cc1 | 96.9% (inactive)
4 | Cc1ccc(-c2nn(-c3ccccc3)cc2/C=C/C(=O)c2ccc(NC(=O)CCCCCCC(=O)NO)cc2)cc1 | 109% (inactive)
5 | NC(=O)c1ncn2c(=O)n(CCF)nnc12 | 29.6% (inactive)
6 | COc1cc2nc(-c3ccc(C)cc3)cc(OCCCNCC3CCCO3)c2cc1OC (stereo not given) | 48.6% (inactive)
7 | Cc1cc(-c2ccc(Cl)cc2)n(Cc2nnc(SCC(=O)Nc3ccc(S(N)(=O)=O)cc3)n2C2CCCCC2)n1 | 116% (inactive)
8 | O=C1/C(=C/C2=Cc3ccccc3OC2)SC(=S)N1c1ccc(F)cc1 | 95.2% (inactive)
9 | O=C(c1ccc(O)cc1)[C@@H]1CN[C@@]2(C(=O)Nc3ccccc32)[C@H]1c1ccc(F)cc1 | 95.4% (inactive)
10 | COc1ccc2c(c1)c(/C=N/Nc1ccnc3cc(Cl)ccc13)cn2C | -52.2% (active)
11 | Cc1ccc(/C(N)=N/C(N)=N/c2nc3ccccc3s2)cc1 | 81.6% (inactive)
12 | CN(c1ccc(Br)cc1)S(=O)(=O)c1ccc(-c2cnc(C3CC3)o2)cc1 | -25.1% (active)
13 | C=CCn1c(SCC(=O)c2ccccc2)nnc1-c1c[nH]c2ccccc12 | 95.6% (inactive)
14 | N=C1CC(=O)NN1C(=O)CSc1nc2sc3c(c2c(=O)n1-c1ccc(Cl)cc1)CCCC3 | 108% (inactive)
15 | O=C(Nc1cccc(Cl)c1)Nc1nc2ccc([N+](=O)[O-])cc2s1 | -40% (active)
